# Results filed as inconclusive are left out. A call without a number means that no potency is given here. Active and inactive are the calls of the source. Unless noted, calls come from the whole dose curve; as a rule, active = well fitted curve in the direction sought with a large enough effect; inconclusive = small, poorly fitted or top-dose-only effect, or another doubt; inactive = no such curve, though single readings can be large; an effect the other way counts as inactive or inconclusive.
# How the values were obtained:
# [1] = molecular target: Mitogen-activated protein kinase 10 (Mus musculus) (UniProt Q61831); assay: JNK3 AlphaScreen Assay (AID 530; active = well fitted curve in either direction with a large enough effect, not every such curve was filed as active;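 note: kinase came from lysate of stimulated human HepG2 cells; signal reports phosphorylation of biotinylated GST-cJun 1-79 at Ser73 with 10 µM ATP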)
# Method in brief: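 Inhibitors reduce antibody binding to phosphorylated biotin-cJun, lowering AlphaScreen luminescence. Lysates from HepG2 cells pre-activated by IL-1beta plus TNF-alpha supplied JNK3; compounds were titrated.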
# [2] = molecular target: Cytochrome P450 3A4 (Homo sapiens) (UniProt P08684); assay: qHTS Assay for Inhibitors and Substrates of Cytochrome P450 3A4 (AID 884); note: nearly all actives have a fitted effect of over 50% in size
# Method in brief: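 20 nM human CYP3A4 with 25 uM Luciferin-PPXE (at KM) in 200 mM KPO4, preincubated 10 min with compound; NADPH regeneration started a 60 min RT reaction. Luciferin detected by luminescence, normalized to 57 uM ketoconazole as full inhibition.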
# [3] = Confirmation and Secondary Assay for Modulators of Hemoglobin Beta Chain Splicing at IVS2 654 locus (AID 910);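 note: per-well total GFP intensity by laser scanning cytometry after 2-day treatment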
# Method in brief: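 HeLa cells stably carrying EGFP interrupted by mutant beta-globin IVS2-654 intron (CMV-driven) were treated with compound for 2 days at 37C; corrected splicing was scored as total peak GFP intensity per well (488 nm excitation, 500-520 nm emission).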
# [4] = Confirmation and Secondary Assay for Modulators of Hemoglobin Beta Chain Splicing at IVS2 705 locus (AID 930);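 note: HeLa cells stably expressing the EGFP-705 splicing reporter; GFP fluorescence per well restored by corrected splicing of the IVS2-705 intron in EGFP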
# Method in brief: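 Fluorescence gain (488 nm laser, 500-520 nm PMT) reflects restored correct splicing of a mutant IVS2-705 intron inside EGFP in stably transfected HeLa cells after 2-day compound treatment.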
# [5] = qHTS Assay for Lipid Storage Modulators (AID 1519; calls by dose curve); conditions: Drosophila S3 cells, BODIPY lipid droplet/cell ratio, laser cytometry, cells loaded with oleic acid; for activity change, negative = inhibition: at 57.5 µM (top of the series)
# Method in brief: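 Cells seeded at 5,000 per well were treated with compounds over a concentration series and loaded with oleic acid (400 uM, as added). Lipid droplet fluorescence (488 nm excitation, 500-530 nm channel) was read by laser-scanning cytometry and normalized to 20 uM Triacsin C.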
# [6] = molecular target: Ubiquitin carboxyl-terminal hydrolase 1 (Homo sapiens) (UniProt O94782); assay: Inhibitors of USP1/UAF1: Pilot qHTS (AID 504865);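 note: rhodamine fluorescence freed from ubiquitin-rhodamine substrate followed over time; top concentration of the series differs between compounds; nearly all actives have a fitted effect of over 35% in size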
# Method in brief: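 Kinetic fluorescence assay: 1nM USP1/UAF1, 15 min compound preincubation, then 150nM Ub-Rho; 480/540 nm.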
# [7] = molecular target: Voltage-gated inwardly rectifying potassium channel KCNH2 (Homo sapiens) (UniProt Q12809); assay: qHTS Assay for Small Molecule Inhibitors of the Human hERG Channel Activity (AID 588834);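 note: top concentration of the series differs between compounds; lower thallium flux fluorescence means stronger hERG block; nearly all actives have a fitted effect of over 50% in size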
# Method in brief: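 Measured: FluxOR fluorescence after thallium stimulation in U2OS cells transduced with hERG by baculovirus. Compounds pre-incubated around 10 min; medium Opti-MEM with 2% FCS. AC50 from Hill equation.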
# [8] = AP1 Signaling Pathway (AID 357; active = well fitted curve in either direction with a large enough effect, not every such curve was filed as active;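 note: ME-180 reporter cells stimulated with EGF at its EC50 level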)
# Method in brief: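 Cells are seeded overnight, exposed to compound titrations and an EC50 level of EGF for 5 hours at 37 °C, then loaded with CCF4 dye for 2.5 hours. Beta-lactamase activity under the AP-1 element is read as a blue/green ratio.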
# [9] = molecular target: Cytochrome P450 1A2 (Homo sapiens) (UniProt P05177); assay: p450-cyp1a2 (AID 410; calls by dose curve; note: potency is the fitted concentration of half-maximal effect)
# Method in brief: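 Luminescent readout of luciferin formed from Luciferin-ME by human CYP1A2; data normalized against complete inhibition by 57 uM furafylline. Enzyme 20nM, substrate 100uM at Km, 100mM KPO4 buffer, 60 min reaction at room temperature.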
# [10] = NFAT Signaling Pathway (AID 444; active = well fitted curve in either direction with a large enough effect, not every such curve was filed as active;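 note: carbachol stimulus at about its EC50 of 1 µM final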); conditions: Jurkat NFAT-bla M1, carbachol, beta-lactamase ratio, 5 h
# Method in brief: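 Jurkat cells carrying an NFAT-driven β-lactamase reporter and co-transfected muscarinic M1 receptor were treated with compound plus carbachol (1 uM final, an EC50 level) for 5 h at 37 °C. CCF4 loading followed for 1 h at RT; 460/530 nm ratio gave %activity.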
# [11] = Stat Signaling Pathway (AID 446; active = well fitted curve in either direction with a large enough effect, not every such curve was filed as active;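 note: ME-180 cervical cancer cells given 40 pM IL-6 alongside compound; SIE-controlled beta-lactamase reporter measured as 460/530 nm FRET emission ratio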)
# Method in brief: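 Screening format detects activators and inhibitors alike: ME-180 SIE-bla cells stimulated at 40 pM IL-6 for 5 hrs with compound, then dual-emission beta-lactamase read at 405 nm excitation.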
# [12] = molecular target: Glucocorticoid receptor (Homo sapiens) (UniProt P04150); assay: GR-GFP Redistribution (AID 450;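 active = compounds whose dose series gives a full or clear partial fitted curve of increased nuclear translocation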; note: potency is the fitted concentration of half-maximal effect); conditions: U2OS GR-GFP nuclear translocation, laser cytometry, 2 h
# [13] = molecular target: Glucocorticoid receptor (Homo sapiens) (UniProt P04150); assay: GR-EFC Redistribution (AID 451; calls by dose curve; note: potency is the fitted concentration of half-maximal effect); conditions: CHO-K1 GR-EFC translocation, beta-gal luminescence, 2 h
# Method in brief: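 CHO-K1 cells stably expressing nuclear-localized β-gal enzyme acceptor and GR fused C-terminally to the enzyme donor fragment; ligand-driven nuclear translocation restores β-gal by complementation. Compounds titrated up to 46 uM final, 2 h at 37 °C; luminescence read.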
# [14] = molecular target: 3',5'-cyclic-AMP phosphodiesterase 4B (Homo sapiens) (UniProt Q07343); assay: qHTS Assay for Inhibitors of PDE-IV (AID 607; active = well fitted activation curve with a large enough effect in the main read-out, with a control signal flat, not every such curve was filed as active)
# Method in brief: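 The readout is membrane depolarisation from a cAMP-sensing CNG channel, detected with a potential dye at ex 535/em 590. Cells were HEK293-derived (endogenous PDE-IV) at 1000 cells/well, titrated up to 22.9 uM final.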
# [15] = molecular target: Cytochrome P450 3A4 (Homo sapiens) (UniProt P08684); assay: qHTS Assay for Activators of Cytochrome P450 3A4 (AID 885); note: nearly all actives have a fitted effect of over 65% in size
# Method in brief: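 Steps: enzyme/substrate mix dispensed; compound added, 10 min RT; NADPH regeneration solution added, 60 min RT; luciferin detection buffer stops reaction; 20 min later luminescence measured.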
# [16] = molecular target: DNA repair nuclease/redox regulator APEX1 (Homo sapiens) (UniProt P27695); assay: qHTS Validation Assay for Inhibitors of the Human Apurinic/apyrimidinic Endonuclease 1 (APE1) (AID 1705;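 note: TAMRA fluorescence gain over two minutes as APE1 cuts a quenched THF abasic duplex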)
# Method in brief: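 Endonuclease activity of human APE1 is followed as dequenching when the enzyme incises a tetrahydrofuran abasic site in a short duplex labelled 5'-TAMRA/3'-BHQ-2 (50 nM final), after 15 min enzyme–compound preincubation at room temperature.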
# [17] = molecular target: ATP-dependent DNA helicase Q1 (Homo sapiens) (UniProt P46063); assay: qHTS Validation Assay for Inhibitors of RecQ-Like Dna Helicase 1 (RECQ1) (AID 2353)
# Method in brief: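 50 nM RECQ1T1 preincubated 15 min with compound in Tris pH 8.0 buffer with MgCl2, DTT, Tween-20 and 2.5 ug/ml poly(dI-dC); started with 200 nM TAMRA/BHQ-2 forked duplex and 2 mM ATP. Unwinding read as fluorescence (525/598 nm), two reads 2 h apart.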
# [18] = molecular target: Lysosomal acid glucosylceramidase (Homo sapiens) (UniProt P04062); assay: Glucocerebrosidase-p2 (AID 348; in the data active = potency below about 10 µM; note: potency is the fitted concentration of half-maximal effect); conditions: purified GBA, blue fluorogenic substrate, 40 min
# Method in brief: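 Compounds titrated from 0.6 nM upwards against 0.2 nM enzyme in pH 5.9 citric acid/KH2PO4, taurocholate, tween-20; blue fluorogenic substrate 80 uM, 40 min room temperature, stopped and read Ex 365/Em 440 for AC50.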
# [19] = measured here: cell count channel max response
# [20] = measured here: lipid channel max response
# Chain of ATP-dependent DNA helicase Q1 (Homo sapiens) (P46063 whole entry, looked up): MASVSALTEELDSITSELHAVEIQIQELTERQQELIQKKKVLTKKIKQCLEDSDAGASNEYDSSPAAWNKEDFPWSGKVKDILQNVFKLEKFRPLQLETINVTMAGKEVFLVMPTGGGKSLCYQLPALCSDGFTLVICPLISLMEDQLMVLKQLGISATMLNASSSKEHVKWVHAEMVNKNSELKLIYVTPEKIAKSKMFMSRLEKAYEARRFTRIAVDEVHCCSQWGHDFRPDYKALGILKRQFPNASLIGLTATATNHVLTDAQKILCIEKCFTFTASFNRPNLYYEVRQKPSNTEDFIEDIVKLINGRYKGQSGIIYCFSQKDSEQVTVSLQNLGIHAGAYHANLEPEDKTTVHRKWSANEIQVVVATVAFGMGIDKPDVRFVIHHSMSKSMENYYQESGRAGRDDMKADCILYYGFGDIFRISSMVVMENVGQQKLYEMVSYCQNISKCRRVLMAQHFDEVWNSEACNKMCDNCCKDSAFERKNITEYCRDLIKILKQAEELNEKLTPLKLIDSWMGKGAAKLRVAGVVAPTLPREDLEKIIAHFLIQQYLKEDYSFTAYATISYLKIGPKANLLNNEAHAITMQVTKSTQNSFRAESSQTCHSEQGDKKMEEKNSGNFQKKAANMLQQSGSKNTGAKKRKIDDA
# Chain of Ubiquitin carboxyl-terminal hydrolase 1 (Homo sapiens) (O94782 whole entry, looked up): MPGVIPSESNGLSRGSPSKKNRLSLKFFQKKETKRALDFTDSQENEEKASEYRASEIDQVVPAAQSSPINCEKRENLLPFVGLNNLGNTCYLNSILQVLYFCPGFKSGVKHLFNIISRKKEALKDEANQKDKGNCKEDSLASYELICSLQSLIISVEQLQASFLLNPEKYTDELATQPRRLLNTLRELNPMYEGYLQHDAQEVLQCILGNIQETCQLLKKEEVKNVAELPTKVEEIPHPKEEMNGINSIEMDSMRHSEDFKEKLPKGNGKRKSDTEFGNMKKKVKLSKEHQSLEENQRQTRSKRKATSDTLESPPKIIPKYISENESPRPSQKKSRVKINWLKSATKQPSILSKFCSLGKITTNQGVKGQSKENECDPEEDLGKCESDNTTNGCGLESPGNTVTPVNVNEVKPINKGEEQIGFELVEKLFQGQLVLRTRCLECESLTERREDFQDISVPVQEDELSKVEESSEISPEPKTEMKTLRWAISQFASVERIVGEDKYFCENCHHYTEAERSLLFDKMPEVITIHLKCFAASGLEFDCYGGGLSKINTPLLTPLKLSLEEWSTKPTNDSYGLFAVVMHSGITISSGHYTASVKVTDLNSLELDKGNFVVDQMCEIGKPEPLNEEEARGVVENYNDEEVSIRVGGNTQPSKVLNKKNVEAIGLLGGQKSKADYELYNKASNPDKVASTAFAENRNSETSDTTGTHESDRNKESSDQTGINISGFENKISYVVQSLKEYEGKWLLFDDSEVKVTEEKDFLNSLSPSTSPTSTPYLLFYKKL
# Chain of Cytochrome P450 3A4 (Homo sapiens) (P08684 whole entry, looked up): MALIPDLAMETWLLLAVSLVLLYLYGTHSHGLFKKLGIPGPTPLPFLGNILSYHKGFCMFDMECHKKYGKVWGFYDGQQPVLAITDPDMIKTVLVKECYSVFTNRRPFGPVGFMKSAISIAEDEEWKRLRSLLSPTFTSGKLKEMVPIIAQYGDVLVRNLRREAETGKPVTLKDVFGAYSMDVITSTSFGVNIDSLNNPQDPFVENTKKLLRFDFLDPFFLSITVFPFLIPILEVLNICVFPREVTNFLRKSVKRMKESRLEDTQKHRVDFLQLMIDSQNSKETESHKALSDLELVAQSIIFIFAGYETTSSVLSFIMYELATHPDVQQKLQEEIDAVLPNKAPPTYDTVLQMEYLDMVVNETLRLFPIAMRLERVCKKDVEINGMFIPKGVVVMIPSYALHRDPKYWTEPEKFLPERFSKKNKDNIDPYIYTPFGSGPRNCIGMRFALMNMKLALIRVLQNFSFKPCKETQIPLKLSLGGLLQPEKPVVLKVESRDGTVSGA
# Chain of Voltage-gated inwardly rectifying potassium channel KCNH2 (Homo sapiens) (Q12809 whole entry, looked up): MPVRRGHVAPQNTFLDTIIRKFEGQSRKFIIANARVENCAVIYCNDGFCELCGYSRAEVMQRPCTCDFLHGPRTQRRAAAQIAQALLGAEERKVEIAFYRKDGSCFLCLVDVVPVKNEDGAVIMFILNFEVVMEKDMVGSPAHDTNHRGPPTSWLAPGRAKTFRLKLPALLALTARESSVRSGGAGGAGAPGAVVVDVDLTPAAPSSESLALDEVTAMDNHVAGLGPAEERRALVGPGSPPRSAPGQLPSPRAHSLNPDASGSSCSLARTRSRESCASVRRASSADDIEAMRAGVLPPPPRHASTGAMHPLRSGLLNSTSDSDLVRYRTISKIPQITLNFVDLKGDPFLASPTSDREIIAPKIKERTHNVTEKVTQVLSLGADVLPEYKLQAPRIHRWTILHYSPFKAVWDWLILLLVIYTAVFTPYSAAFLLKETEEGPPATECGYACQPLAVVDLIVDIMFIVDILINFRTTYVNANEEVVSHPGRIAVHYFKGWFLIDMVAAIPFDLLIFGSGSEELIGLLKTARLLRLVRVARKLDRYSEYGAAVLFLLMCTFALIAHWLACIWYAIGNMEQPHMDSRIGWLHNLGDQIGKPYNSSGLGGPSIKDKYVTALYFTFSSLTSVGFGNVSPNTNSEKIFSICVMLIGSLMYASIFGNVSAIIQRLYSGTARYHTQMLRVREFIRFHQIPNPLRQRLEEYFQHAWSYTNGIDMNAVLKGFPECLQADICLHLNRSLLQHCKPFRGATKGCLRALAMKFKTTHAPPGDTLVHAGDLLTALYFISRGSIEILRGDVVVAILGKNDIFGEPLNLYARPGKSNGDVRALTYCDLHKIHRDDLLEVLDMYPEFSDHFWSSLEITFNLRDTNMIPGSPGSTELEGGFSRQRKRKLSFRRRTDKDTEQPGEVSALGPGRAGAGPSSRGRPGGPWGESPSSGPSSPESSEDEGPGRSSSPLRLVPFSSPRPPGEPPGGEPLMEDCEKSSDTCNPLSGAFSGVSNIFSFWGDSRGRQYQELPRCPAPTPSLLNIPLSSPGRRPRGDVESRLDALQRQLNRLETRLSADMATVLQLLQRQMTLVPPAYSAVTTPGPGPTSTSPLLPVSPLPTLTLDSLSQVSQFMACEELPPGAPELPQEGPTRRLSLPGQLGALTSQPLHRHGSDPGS
# Chain of Glucocorticoid receptor (Homo sapiens) (P04150 whole entry, looked up, the tested form may be a part): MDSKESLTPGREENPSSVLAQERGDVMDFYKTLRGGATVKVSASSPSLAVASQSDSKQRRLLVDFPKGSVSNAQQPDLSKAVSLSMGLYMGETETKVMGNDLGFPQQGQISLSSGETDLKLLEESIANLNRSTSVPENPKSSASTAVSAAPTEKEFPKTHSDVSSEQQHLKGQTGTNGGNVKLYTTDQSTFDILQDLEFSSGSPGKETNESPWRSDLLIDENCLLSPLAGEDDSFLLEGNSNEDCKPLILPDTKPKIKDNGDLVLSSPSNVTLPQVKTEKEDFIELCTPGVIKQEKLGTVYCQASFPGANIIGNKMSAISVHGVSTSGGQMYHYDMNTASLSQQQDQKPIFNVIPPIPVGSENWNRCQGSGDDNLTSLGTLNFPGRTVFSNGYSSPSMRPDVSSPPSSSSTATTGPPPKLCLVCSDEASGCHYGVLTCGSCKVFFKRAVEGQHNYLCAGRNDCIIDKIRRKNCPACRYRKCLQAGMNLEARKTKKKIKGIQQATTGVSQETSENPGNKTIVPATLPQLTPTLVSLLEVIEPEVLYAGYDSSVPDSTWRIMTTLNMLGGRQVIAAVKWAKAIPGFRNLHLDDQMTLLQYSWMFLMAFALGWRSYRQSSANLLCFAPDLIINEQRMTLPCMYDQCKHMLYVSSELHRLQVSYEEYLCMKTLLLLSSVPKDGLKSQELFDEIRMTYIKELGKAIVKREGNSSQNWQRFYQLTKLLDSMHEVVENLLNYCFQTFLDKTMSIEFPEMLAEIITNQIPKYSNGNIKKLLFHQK
# Chain of DNA repair nuclease/redox regulator APEX1 (Homo sapiens) (P27695 whole entry, looked up): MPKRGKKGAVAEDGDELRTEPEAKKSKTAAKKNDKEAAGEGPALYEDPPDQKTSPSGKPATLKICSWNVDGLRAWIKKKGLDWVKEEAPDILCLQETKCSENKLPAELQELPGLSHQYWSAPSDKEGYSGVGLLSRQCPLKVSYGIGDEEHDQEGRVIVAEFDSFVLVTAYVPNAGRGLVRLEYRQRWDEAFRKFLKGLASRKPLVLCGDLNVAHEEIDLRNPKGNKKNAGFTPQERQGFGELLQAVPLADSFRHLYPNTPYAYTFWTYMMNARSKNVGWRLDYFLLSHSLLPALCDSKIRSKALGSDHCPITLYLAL
# Chain of 3',5'-cyclic-AMP phosphodiesterase 4B (Homo sapiens) (Q07343 whole entry, looked up): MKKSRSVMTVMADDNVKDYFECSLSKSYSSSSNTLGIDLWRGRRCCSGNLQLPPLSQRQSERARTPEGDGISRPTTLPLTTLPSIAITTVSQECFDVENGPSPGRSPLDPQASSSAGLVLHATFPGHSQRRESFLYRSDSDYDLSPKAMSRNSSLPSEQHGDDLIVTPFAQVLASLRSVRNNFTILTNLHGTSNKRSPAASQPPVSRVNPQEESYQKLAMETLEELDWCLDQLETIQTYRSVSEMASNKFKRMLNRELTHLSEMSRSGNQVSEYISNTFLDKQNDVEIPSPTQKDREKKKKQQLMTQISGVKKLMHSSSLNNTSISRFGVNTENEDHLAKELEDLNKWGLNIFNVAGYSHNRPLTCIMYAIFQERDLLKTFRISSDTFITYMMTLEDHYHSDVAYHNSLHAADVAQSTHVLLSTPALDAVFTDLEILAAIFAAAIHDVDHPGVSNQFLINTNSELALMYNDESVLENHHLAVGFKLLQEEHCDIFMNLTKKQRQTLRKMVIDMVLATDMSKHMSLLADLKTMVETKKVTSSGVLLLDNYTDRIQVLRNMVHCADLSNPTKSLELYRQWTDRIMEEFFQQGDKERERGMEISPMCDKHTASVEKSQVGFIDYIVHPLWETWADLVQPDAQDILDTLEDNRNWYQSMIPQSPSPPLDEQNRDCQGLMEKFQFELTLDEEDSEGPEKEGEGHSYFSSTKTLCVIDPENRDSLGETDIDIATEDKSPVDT
structure (smiles),measurement,setting,value
c1ccc(N=Nc2ccccc2)cc1,outcome,[1],inactive
same,Potency,[2],inactive
same,Potency,[3],inactive
same,Potency,[4],inactive
same,"activity change, negative = inhibition",[5],-5.75% (inactive)
same,max response,[5]; [19],-21.5%
same,max response,[5]; [20],-24.4%
same,Potency,[6],inactive
same,Potency,[7],inactive
COc1cc(C=C(C#N)C#N)cc(O)c1O,outcome,[8],inactive
same,Potency,[9],12.6 µM (active)
same,"activity change, negative = inhibition",[10]; at 38 µM (top of the series),-29.4% (inactive)
same,outcome,[11],inactive
same,Potency,[12],> 46 µM (inactive)
same,Potency,[13],> 46 µM (inactive)
same,Potency,[14],inactive
same,Potency,[15],inactive
same,"activity change, negative = inhibition",[5],-2.14% (inactive)
same,max response,[5]; [19],23.5%
same,max response,[5]; [20],22.3%
same,Potency,[16],inactive
same,outcome,[17],inactive
same,Potency,[7],inactive
C=CCN1CC[C@@]2(C)c3cc(O)ccc3CC1[C@@H]2C,"activity change, negative = inhibition",[5],-0.315% (inactive)
same,max response,[5]; [19],26.7%
same,max response,[5]; [20],28.1%
same,Potency,[16],inactive
same,outcome,[17],inactive
same,Potency,[7],inactive
CCNc1nc(Cl)nc(NC(C)C)n1,outcome,[1],inactive
same,Potency,[2],inactive
same,Potency,[3],inactive
same,Potency,[4],inactive
same,"activity change, negative = inhibition",[5],7.77% (inactive)
same,max response,[5]; [19],2.72%
same,max response,[5]; [20],11.1%
same,Potency,[6],inactive
same,Potency,[7],inactive
O=C(Nc1cccc(F)c1)N1CCC2(CC1)CCN(C(=O)Oc1ccccc1)CC2,Potency,[18],> 11.4 µM (inactive)
same,outcome,[8],inactive
same,Potency,[9],inactive
same,"activity change, negative = inhibition",[10]; at 7.69 µM (top of the series),12% (inactive)
same,outcome,[11],inactive
same,Potency,[13],> 46 µM (inactive)
same,Potency,[14],inactive
same,"activity change, negative = inhibition",[5],-7.04% (inactive)
same,max response,[5]; [19],-23.3%
same,max response,[5]; [20],-28%
CCCN1CCC[C@@H]2Cc3n[nH]cc3C[C@H]21,"activity change, negative = inhibition",[5],3.49% (inactive)
same,max response,[5]; [19],9.58%
same,max response,[5]; [20],14.1%
same,Potency,[16],inactive
same,outcome,[17],inactive
C=CCc1ccc2c(c1)OCO2,outcome,[1],inactive
same,Potency,[15],inactive
same,Potency,[3],inactive
same,Potency,[4],inactive
same,"activity change, negative = inhibition",[5],12.7% (inactive)
same,max response,[5]; [19],13.6%
same,max response,[5]; [20],31.4%
same,Potency,[7],inactive
CNCC[C@@H](Oc1ccc(C(F)(F)F)cc1)c1ccccc1,"activity change, negative = inhibition",[5],1.23% (inactive)
same,max response,[5]; [19],-30.3%
same,max response,[5]; [20],-28.9%
same,Potency,[16],inactive
COC(=O)NC(=S)Nc1ccccc1NC(=S)NC(=O)OC,outcome,[1],inactive
same,Potency,[2],inactive
same,Potency,[3],inactive
same,"activity change, negative = inhibition",[5],3.23% (inactive)
same,max response,[5]; [19],8.02%
same,max response,[5]; [20],10.3%
same,Potency,[6],inactive
same,Potency,[7],inactive
CCN1C[C@]2(C)CC[C@H](O)[C@@]34[C@@H]5C[C@@H]6[C@@H](OC)C[C@@](O)(C5[C@H]6O)[C@@H](C[C@@H]23)[C@@H]14,"activity change, negative = inhibition",[5],1.56% (inactive)
same,max response,[5]; [19],-17.1%
same,max response,[5]; [20],-16.8%
same,Potency,[16],inactive
same,outcome,[17],inactive
same,Potency,[7],inactive
